Screens: PubChem, National Center for Advancing Translational Sciences (NCATS)
Shiga toxin inh: inhibitors of Shiga toxin in Vero cells. Vero cells, Shiga toxin protein synthesis inhibition reporter. inhibition, % at 38.7 µM. hit rate 9.2% among 290,000; in the data active means inhibition mostly above about 28%, no sharp cut-off; inactive means mostly below about 43%; further: 0% is about no effect
Pf growth 96h: inhibits malaria parasite growth, 96 h; P. falciparum luciferase reporter growth, 96 h; hit rate 6.9% among 320,000; Potency, µM (doses to about 28.7 µM), for the others: top-dose activity change, negative = inhibition, most hits filed as inhibitors; AID 504834; further: potency means the concentration at half of the fitted maximal effect; on the % scale 0 is the no-effect control and ±100 the full control effect
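P. falciparum expressing integrated firefly luciferase, in erythrocytes at 2% hematocrit, 0.05% parasitemia, incubated with compounds 96 h at 37 C, 5% CO2. Growth inhibition read as loss of luminescence; two-generation exposure targets delayed-death apicoplast inhibitors.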
Pf growth 48h: P. falciparum growth inhibition at 48 hours (one generation) | Potency, µM (doses to about 28.7 µM), for the others: at the top dose activity change, negative = inhibition, most hits filed as inhibitors | AID 504832 | P. falciparum luciferase growth in erythrocytes, 48 h | hit rate 5.9% among 310,000; further: potency means the concentration at half of the fitted maximal effect; on the % scale 0 is the no-effect control and ±100 the full control effect
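Firefly luciferase activity from engineered P. falciparum reports growth; inhibitors lower the luminescent signal. Cultures contained 2% hematocrit erythrocytes at 0.1% final parasitemia.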
Cycloheximide cs: affects cycloheximide protein synthesis inhibition readout, counter-screen; AID 2314; cell reporter, cycloheximide protein synthesis inhibition counterscreen; hit rate 12% among 300,000; max response, %; in the data active means max response mostly above about 13%, no sharp cut-off; inactive means mostly below about 14%; further: read at 38.3 µM for the half of the compounds with a filed dose; 0% is about no effect
LmPK inhibitor: LmPK (Leishmania mexicana) enzyme inhibition. purified LmPK, Kinase-Glo ATP luminescence, 1 h. Potency, µM (series often up to 57.5 µM), without a hit: top-dose activity change, negative = inhibition, usual class: inhibitors. hit rate 0.37% among 290,000; further: potency means the concentration at half of the fitted maximal effect; on the % scale 0 is the no-effect control and ±100 the full control effect
Target sequence (Q27686 whole entry, looked up): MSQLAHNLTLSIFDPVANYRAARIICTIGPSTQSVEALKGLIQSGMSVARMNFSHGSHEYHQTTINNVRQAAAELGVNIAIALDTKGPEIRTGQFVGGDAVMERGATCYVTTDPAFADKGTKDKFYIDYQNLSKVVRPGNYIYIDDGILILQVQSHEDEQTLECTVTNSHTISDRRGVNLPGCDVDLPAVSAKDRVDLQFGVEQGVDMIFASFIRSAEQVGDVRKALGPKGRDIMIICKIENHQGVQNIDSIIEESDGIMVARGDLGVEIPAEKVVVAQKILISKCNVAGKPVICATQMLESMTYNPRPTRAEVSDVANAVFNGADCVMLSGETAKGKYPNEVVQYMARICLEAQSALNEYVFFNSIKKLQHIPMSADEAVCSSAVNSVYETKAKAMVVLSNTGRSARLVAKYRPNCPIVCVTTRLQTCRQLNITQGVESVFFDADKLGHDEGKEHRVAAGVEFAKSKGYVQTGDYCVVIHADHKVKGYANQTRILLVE
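Kinase-Glo luminescence read after 1 h RT reaction of 0.1 nM LmPK with 0.5 mM PEP and 0.1 mM ADP. Activity scaled between uninhibited and enzyme-free controls.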
* = called active by the depositor; ? = inconclusive; . = no result shown; + = active, no number; [ ] = another dose, or the depositor's remark. An excerpt weighted towards active compounds, which were near 22% of everything screened. Unless noted, the call rests on the fitted dose curve; in most records, active means well fitted inhibition curve with a large enough effect; inconclusive means small, poorly fitted or top-dose-only effect, or another doubt; inactive means no such curve, though single readings can be large or run the other way.

SMILES	Shiga toxin inh	Pf growth 96h	Pf growth 48h	Cycloheximide cs	LmPK inhibitor
COc1ccc(C2CC(C)(c3ccc(OC)cc3)Nc3ccccc3N2)cc1 (stereo not drawn)	108*	?	?	53*	2%
O=C(CCCCCN1C(=O)[C@@H]2Cc3ccccc3CN2C1=O)Nc1ccccc1Cl	30	?	?	30*	2%
CS(=O)(=O)N1CCN(c2nc3ccccc3s2)CC1	11	-8%	48%	12*	1%
CCc1ccccc1NC1=CC(=O)CC(C)(C)C1	23	1%	39%	-1	-3%
CC(=O)Nc1cccc(-c2csc(Nc3cc(C)ccn3)n2)c1	127*	-28%	-18%	41*	4%
O=C(NCC1CCCN(Cc2cccc(F)c2)C1)c1cccc2ccccc12 (stereo not drawn)	17	?	-33%	2	-3%
Fc1ccc(-c2n[nH]c(=S)n2Cc2ccccc2)cc1	-10	?	-9%	-9	-27%
Cc1ccc(NC(=O)CCCCCNS(=O)(=O)c2ccc(C)cc2)cc1	3	12µM*	?	-2	2%
O=C(NCC1CCCO1)c1cc2ccccc2nc1Cl (stereo not drawn)	76*	102%	94%	28*	-3%
CC(C)[C@H](NS(=O)(=O)c1ccc2c(c1)OCCO2)C(=O)OCC(=O)Nc1ccccc1	45	26%	-9%	14*	1%
COC(=O)CS(=O)(=O)c1ccsc1C(=O)Nc1ccc(F)cc1	15	108%	34%	5	1%
O=C(c1ccco1)N1CCC(c2nc3c(nnn3Cc3ccc(F)cc3)c(=O)[nH]2)CC1	5	16%	?	-5	-1%
COc1ccccc1NC(=O)c1ccc(Br)c(S(=O)(=O)N2CCCC2)c1	-9	4%	?	6	-10%
CC(C)C[C@H](NC(=O)OC(C)(C)C)c1nnc(SCc2cccc(F)c2)o1	27*	10µM*	?	9	4%
COc1ccc(C(=O)N/N=C/c2ccc(N3CCOCC3)o2)cc1OC	-7	-1%	3%	7	?
CSCCC(NC(=O)c1ccccc1)C(=O)N1CCN(C(c2ccccc2)c2ccccc2)CC1 (stereo not drawn)	-5	1.9µM*	?	1	0%
CCCCC(=O)Nc1nnc(CCc2ccccc2)s1	16	0%	-20%	-2	6%
Cc1cc(NC(=O)Cc2ccccc2[N+](=O)[O-])no1	-13	?	17%	2	1%
CN(C)S(=O)(=O)c1cccc(-c2cn3cc(Cl)ccc3n2)c1	20	-28%	.	28*	1%
Cc1c(NC(=O)NC(=O)c2ccc(F)cc2)c(=O)n(-c2ccccc2)n1C	13	-26%	23%	-2	-2%
O=S(=O)(c1cccs1)N1CCN(Cc2cccc(F)c2)CC1	-8	41%	30%	-2	2%
O=C(COc1ccccc1Cl)NCCC1=CCCCC1	1	-28%	2%	2	2%
O=C(CSc1nnc(-c2ccccc2F)n1CCc1ccccc1)Nc1ccc2[nH]c(=O)[nH]c2c1	17	2%	21%	1	-4%
Cc1nnc(SCc2ccc(C(=O)O)cc2)s1	-7	.	.	-6	-2%
CC(=O)c1ccc(OCc2cc(C(=O)N3CCOCC3)no2)cc1	79*	?	46%	43*	3%
SMILES	Shiga toxin inh	Pf growth 96h	Pf growth 48h	Cycloheximide cs	LmPK inhibitor
COc1ccc(C(=O)NCc2cc3ccccc3n2C)cc1	.	?	11%	29*	1%
COc1ccc(/C=N\NC(=O)c2ccc(F)cc2)cc1COc1ccccc1C(N)=O	-15	?	-3%	4	-1%
CC1CCC(NC(=O)c2cc3c(=O)n(C)c4ccccc4c3n2C)CC1 (stereo not drawn)	17	-12%	.	18*	-1%
Cc1ccccc1/C=N\NC(=O)c1csnn1	112*	-4%	64%	60*	-18%
CNC(=O)CSc1nnc(-c2ccco2)n1-c1cccc(OC)c1	-1	2.1µM*	-13%	-3	-2%
CC(C)(C)OC(=O)N1CCC[C@H]1C(=O)Nc1ccc(S(=O)(=O)C(F)F)cc1	-23	-3%	-8%	-1	-2%
C/C(=N/NC(=O)c1ccc2c(c1)OCO2)c1ccc(Br)s1	49*	?	58%	16	13%
O=C(CSc1nnc2c(n1)[nH]c1ccccc12)Nc1ccc(S(=O)(=O)Nc2ncccn2)cc1	24	-4%	16%	-2	2%[11.5 µM]
Cc1ccc2nc(NC(=O)COC(=O)c3ccc(Br)o3)sc2c1	133*	1.2µM*	19%	23*	2%
CS(=O)(=O)N(CCC#N)Cc1ccc(/C=C2\C(=O)Nc3ccccc32)o1	-13	?	?	8	1%
CC(C)CNC(=O)CN(C)S(=O)(=O)c1ccc(F)cc1	2	-20%	-14%	-4	1%
CCNc1nc(Oc2ccc(C(=O)OC)cc2)nc(N(C)C)n1	9	?	?	4	-2%
COc1ccc(-c2ccc(N(C)C)cc2)cc1C1C2C=CCC(C)C2C(=O)N1Cc1ccccc1 (stereo not drawn)	2	.	.	6	.
CCOC(=O)c1cc(-c2ccc(OC)cc2)nc2c1c(C)nn2CCC#N	-11	.	5.2µM*	14	4%
O=C(/C=C\NCC(=O)c1ccccc1)c1ccc(F)cc1	28	50%	45%	28*	-4%
CC(C)Cc1nnc(NC(=O)CN2C(=O)NC3(CCCC3)C2=O)s1	.	14%	2%	.	.
COc1ccc(NC(=S)Nc2cc(C)ccn2)c(OC)c1	75*	11%	119%	28*	3%
O=C(Nc1ccc(S(=O)(=O)N2CCCCCC2)cc1)c1ccco1	40*	?	?	23*	-1%
COC(=O)C(C)N1CCC(=O)c2ccccc2S1(=O)=O (stereo not drawn)	37	13%	8%	-1	0%
Cc1ccccc1C(=O)Nc1nnc(SCC(=O)NC2CC2)s1	64*	?	179%	30*	-6%
O=C(N/N=C/c1ccoc1)c1ccccc1Br	2	-7%	1%	7	2%
N#Cc1nc(COc2ccccc2)oc1N1CCC(Cc2ccccc2)CC1	-14	-1%	9.3µM*	-4	3%
COc1ccc(C(C)=O)cc1COC(=O)CSCC(=O)Nc1ccc(C)cc1	.	30%	?	.	.
S=C(NCc1ccco1)NCC(c1ccco1)N1CCCCC1 (stereo not drawn)	-5	?	-24%	0	3%
C=CCn1c(SCC(=O)NCC2CCCO2)nc2c([nH]c3ccccc32)c1=O (stereo not drawn)	21	1%	7%	1	-5%
Cn1c(=O)c2c(nc(CN3CCC(C(N)=O)CC3)n2Cc2c(Cl)cccc2Cl)n(C)c1=O	-5	.	12µM*	4	1%
CCc1cc2c(=O)c(-c3nc(C)cs3)c(CCCC(=O)O)oc2cc1O	8	9.3µM*	3%	-5	-3%
Cc1ccc(NC2CCCN(C(=O)Cc3nonc3C)C2)cc1C (stereo not drawn)	-4	?	0%	18	2%
